Reference: the supplement of paper PMC8728848
This is one part of a sample in which the strongest signals are shown more often than they occur.

Key:
Experiment in all cases: glycan array binding signal (z-score within array); higher = stronger binding
Conditions in all cases: glycan notation: IUPAC condensed, linker removed
[1] = molecular target: Gal(b1-4)GlcNAc(b1-6)[Gal(b1-4)GlcNAc(b1-3)]GalNAc
Outline: (§1)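 Negative Z-scores can be read as non-binding. The Z-score is calculated within each array and then averaged across arrays of one protein sequence at different concentrations or buffers and across linkers. Arrays, 3228 in all, were curated from the Consortium for Functional Glycomics database and kept only where the protein sequence was available.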

Gal3S(b1-3)GalNAc = molecular target: Gal3S(b1-3)GalNAc
Outline: as §1

Gal3S4S(b1-4)GlcNAc = molecular target: Gal3S4S(b1-4)GlcNAc
Outline: as §1

Gal3S6S(b1-4)GlcNAc = molecular target: Gal3S6S(b1-4)GlcNAc
Outline: as §1

[2] = molecular target: GalNAc(b1-4)GlcNAc(b1-2)Man
Outline: as §1

[3] = molecular target: GlcNAc(a1-4)Gal(b1-4)GlcNAc(b1-3)Gal(b1-4)GlcNAc
Outline: as §1

[4] = molecular target: GlcNAc(b1-2)Man(a1-3)[GlcNAc(b1-2)Man(a1-6)]Man(b1-4)GlcNAc(b1-4)GlcNAc
Outline: as §1

[5] = molecular target: GlcNAc(b1-2)Man(a1-3)[GlcNAc(b1-2)Man(a1-6)]Man(b1-4)GlcNAc(b1-4)[Fuc(a1-6)]GlcNAc
Outline: as §1

[6] = molecular target: GlcNAc(b1-3)Gal(b1-4)GlcNAc(b1-3)Gal(b1-4)GlcNAc(b1-3)Gal(b1-4)GlcNAc(b1-3)Gal(b1-4)GlcNAc(b1-2)Man(a1-3)[GlcNAc(b1-3)Gal(b1-4)GlcNAc(b1-3)Gal(b1-4)GlcNAc(b1-3)Gal(b1-4)GlcNAc(b1-3)Gal(b1-4)GlcNAc(b1-2)Man(a1-6)]Man(b1-4)GlcNAc(b1-4)GlcNAc
Outline: as §1

[7] = molecular target: GlcNAc(b1-3)Gal(b1-4)GlcNAc(b1-3)Gal(b1-4)GlcNAc(b1-3)Gal(b1-4)GlcNAc(b1-3)Gal(b1-4)GlcNAc(b1-2)Man(a1-3)[GlcNAc(b1-3)Gal(b1-4)GlcNAc(b1-3)Gal(b1-4)GlcNAc(b1-3)Gal(b1-4)GlcNAc(b1-3)Gal(b1-4)GlcNAc(b1-2)Man(a1-6)]Man(b1-4)GlcNAc(b1-4)[Fuc(a1-6)]GlcNAc
Outline: as §1

[8] = molecular target: GlcNAc(b1-3)Gal(b1-4)GlcNAc(b1-3)GalNAc
Outline: as §1

[9] = molecular target: GlcNAc(b1-3)[GlcNAc(b1-6)]GalNAc
Outline: as §1

GlcNAc(b1-6)GalNAc = molecular target: GlcNAc(b1-6)GalNAc
Outline: as §1

Kdn(a2-3)Gal(b1-4)Glc = molecular target: Kdn(a2-3)Gal(b1-4)Glc
Outline: as §1

[10] = molecular target: Man(a1-2)Man(a1-3)[Man(a1-6)]Man(a1-6)[Man(a1-2)Man(a1-3)]Man(b1-4)GlcNAc(b1-4)GlcNAc
Outline: as §1

[11] = molecular target: Man(a1-3)[Man(a1-6)]Man(b1-4)GlcNAc(b1-4)GlcNAc
Outline: as §1

[12] = molecular target: Neu5Ac(a2-3)Gal(b1-4)[Fuc(a1-3)]GlcNAc(b1-3)Gal(b1-4)GlcNAc
Outline: as §1

[13] = molecular target: Neu5Ac(a2-3)Gal6S(b1-4)[Fuc(a1-3)]GlcNAc
Outline: as §1

[14] = molecular target: Neu5Ac(a2-6)Gal(b1-3)GlcNAc(b1-3)[Gal(b1-4)GlcNAc(b1-6)]Gal(b1-4)Glc
Outline: as §1

[15] = molecular target: Neu5Ac(a2-8)Neu5Ac(a2-3)Gal(b1-3)GalNAc(b1-4)[Neu5Ac(a2-8)Neu5Ac(a2-3)]Gal(b1-4)Glc
Outline: as §1

[16] = molecular target: Neu5Ac(a2-8)Neu5Ac(a2-3)Gal(b1-4)GlcNAc
Outline: as §1

[17] = molecular target: Neu5Gc(a2-3)Gal(b1-4)GlcNAc(b1-3)Gal(b1-4)GlcNAc(b1-2)Man(a1-3)[Neu5Gc(a2-3)Gal(b1-4)GlcNAc(b1-3)Gal(b1-4)GlcNAc(b1-2)Man(a1-6)]Man(b1-4)GlcNAc(b1-4)GlcNAc
Outline: as §1

[18] = molecular target: Neu5Gc(a2-6)Gal(b1-4)GlcNAc
Outline: as §1

[19] = molecular target: Neu5Gc(a2-8)Neu5Gc(a2-3)Gal(b1-4)GlcNAc
Outline: as §1

B1: Gal 3C (Homo sapiens), P17931 (protein)
chain: YGAPAGPLIVPYNLPLPGGVVPRMLITILGTVKPNANRIALDFQRGNDVAFHFNPRFNENNRRVIVCNTKLDNNWGREERQSVFPFESGKPFKIQVLVEPDHFKVAVNDAHLLQYNHRVKKLNEISKLGISGDIDLTSASYTMI
[1]
  glycan array binding signal (z-score): -0.244
Gal3S(b1-3)GalNAc
  glycan array binding signal (z-score): -0.289
Gal3S4S(b1-4)GlcNAc
  glycan array binding signal (z-score): -0.291
Gal3S6S(b1-4)GlcNAc
  glycan array binding signal (z-score): -0.289
[2]
  glycan array binding signal (z-score): -0.274
[3]
  glycan array binding signal (z-score): -0.2
[4]
  glycan array binding signal (z-score): -0.279
[5]
  glycan array binding signal (z-score): -0.196
[6]
  glycan array binding signal (z-score): 4.63
[7]
  glycan array binding signal (z-score): 4.02
[8]
  glycan array binding signal (z-score): -0.286
[9]
  glycan array binding signal (z-score): -0.331
GlcNAc(b1-6)GalNAc
  glycan array binding signal (z-score): -0.322
Kdn(a2-3)Gal(b1-4)Glc
  glycan array binding signal (z-score): -0.237
[10]
  glycan array binding signal (z-score): -0.298
[11]
  glycan array binding signal (z-score): -0.065
[12]
  glycan array binding signal (z-score): -0.191
[13]
  glycan array binding signal (z-score): -0.327
[14]
  glycan array binding signal (z-score): -0.3
[15]
  glycan array binding signal (z-score): -0.226
[16]
  glycan array binding signal (z-score): -0.266
[17]
  glycan array binding signal (z-score): -0.152
[18]
  glycan array binding signal (z-score): -0.31
[19]
  glycan array binding signal (z-score): -0.336
